# Experimental data published in PubChem BioAssay.
# Calls of active or inactive are those of the source.
# Columns and labels:
# [1] = system: Wnt5a (protein binding on small-molecule microarray); assay: Wnt5a binders on small-molecule microarray, primary screen, biophysical, 635/667 nm fluorescence (AID 1142); conditions: 635 nm fluorescence, higher = more signal;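 further: fluorescence read at 667 nm with signal to noise per printed feature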
# [2] = cell viability in Huh7 cells, primary screen, cytotoxicity control for HCV replication inhibitor project, CellTiter-Glo luminescence, basal, 48 h (AID 1143); conditions: Huh7 HCV replicon, higher = more signal, called active from +8 up or from −8 down;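 further: Huh7 hepatoma cells carrying a hepatitis C replication reporter with no stimulus; test concentration not given here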
# [3] = CREB reporter modulators without forskolin, primary screen, cell-based, PC12, CRE-LacZ reporter, unstimulated (AID 1145); conditions: no forskolin, luminescence, 4.5 h, higher = more signal, called active from +8 up or from −8 down
# [4] = CREB reporter modulators under forskolin, primary screen, cell-based, PC12, CRE-LacZ reporter, forskolin-stimulated (AID 1146); conditions: luminescence, 4.5 h, higher = more signal, called active from +8 up or from −8 down;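 further: PC12 cells with 6xCRE LacZ reporter stimulated by forskolin 10 µM; beta-galactosidase reporter signal reflecting CREB driven transcription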
# [5] = target: Streptavidin (Streptomyces avidinii) (UniProt P22629); assay: streptavidin binders on small-molecule microarray, primary screen, artefact control for SMM compound annotation, biophysical, 635/667 nm fluorescence (AID 1147); conditions: streptavidin binding, higher = more signal;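 further: signal reflects streptavidin binding to arrayed compounds as a control protein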
# [6] = small-molecule binders of probe aInhba, primary screen, biochemical, small-molecule microarray, 635/667 nm fluorescence (AID 1148); conditions: higher = more signal;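 further: score merges 667nm spot fluorescence with signal-to-noise for antibody binding to printed compounds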
# Torsin-1A (Homo sapiens) [7] = target: Torsin-1A (Homo sapiens) (UniProt O14656); assay: torsin A binders from cell lysate, primary screen, small-molecule microarray, wild-type, 635/667 nm (AID 1149); conditions: COS7 hTOR1A-WT lysate, 635 nm fluorescence, higher = more signal
# Torsin-1A (Homo sapiens) [8] = target: Torsin-1A (Homo sapiens) (UniProt O14656); assay: small-molecule binders of mutant TOR1A in lysate, primary screen, cell lysate, small-molecule microarray, COS7 lysate, 635/667 nm fluorescence (AID 1150); conditions: COS7 hTOR1A mutant lysate, 635 nm fluorescence, higher = more signal;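 further: score pools 667 nm emission and signal to noise measuring lysate protein binding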
# [9] = system: Sonic hedgehog protein (Shh); assay: small-molecule binders of Shh protein, primary screen, biochemical, small-molecule microarray, 635/667 nm fluorescence (AID 1151); conditions: small-molecule microarray binding, 635 nm fluorescence; higher = more signal;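 further: Shh protein binding to compounds spotted on small-molecule microarray slides; score combines spot fluorescence intensity with signal-to-noise across triplicate slides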
# [10] = E. coli DRC41 culture turbidity changes, primary screen, E. coli filamentation inducer project, strain DRC41, OD650, 48 h (AID 1152);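 further: E. coli MC1000 strain DRC41 lacking acrAB efflux pump and sulA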; conditions: E. coli DRC41 (acrAB sulA), higher = more signal, called active from +8 up or from −8 down
# [11] = small-molecule binders of probe aLefty1, primary screen, biochemical, small-molecule microarray, 635/667 nm fluorescence (AID 1153); conditions: higher = more signal;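 further: score merges spot fluorescence with signal-to-noise ratio from the scanned slide images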
# [12] = PSAC antagonists in infected red cells, primary screen, cell-based, P. falciparum Indochina, OD700, 1 h (AID 1154); conditions: P. falciparum Indochina infected RBC osmotic lysis, higher = more signal, called active from +8 up or from −8 down
# [13] = PSAC antagonists in infected red cells, primary screen, cell-based, P. falciparum Indochina, OD700, 2 h (AID 1155);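 further: lysis reports solute entry through the parasite surface anion channel PSAC; channel blockers reduce lysis of infected cells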; conditions: P. falciparum Indochina infected erythrocytes, osmotic lysis OD700; higher = more signal, called active from +8 up or from −8 down
# [14] = osmotic lysis modulators in infected erythrocytes, primary screen, PSAC antagonist project, cell-based, P. falciparum Indochina, OD700, 3 h (AID 1156); conditions: higher = more signal, called active from +8 up or from −8 down
# [15] = PSAC antagonists in infected red cells, primary screen, cell-based, P. falciparum Indochina, OD700, 18 h (AID 1157); conditions: P. falciparum Indochina infected erythrocytes, osmotic lysis OD700, 18 h; higher = more signal, called active from +8 up or from −8 down
# [16] = modulators of S6 phosphorylation in cells, primary screen, cell-based, A549, cytoblot, luminescence, serum-stimulated (AID 1158); conditions: A549 phospho-S6 cytoblot, 5 h, higher = more signal;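 further: serum-stimulated A549 lung adenocarcinoma cells; signal is phosphorylated S6 detected by cytoblot immunostaining with HRP secondary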
# [17] = target: NADPH oxidase 2 (Homo sapiens) (UniProt P04839); assay: NOX2-dependent H2O2 signal modulators, primary screen, NOX inhibitor project, cell-based, HEK293-NOX2, PMA-stimulated, Amplex Red fluorescence (AID 1159); conditions: 45 min, higher = more signal, called active from +8 up or from −8 down; further: test concentration not given here
# [18] = target: NADPH oxidase 4 (Homo sapiens) (UniProt Q9NPH5); assay: NOX4-dependent H2O2 signal modulators, primary screen, NOX inhibitor project, cell-based, HEK293-NOX4, tetracycline-induced, Amplex Red fluorescence (AID 1160); conditions: 45 min, higher = more signal, called active from +8 up or from −8 down
# [19] = target: NADPH oxidase 5 (Homo sapiens) (UniProt Q96PH1); assay: NOX5-dependent H2O2 signal modulators, primary screen, NOX inhibitor project, cell-based, HEK293-NOX5, Amplex Red fluorescence (AID 1161); conditions: HEK293-NOX5, ionomycin, 45 min, higher = more signal
# Chain of NADPH oxidase 5 (Homo sapiens) (Q96PH1 whole entry, looked up): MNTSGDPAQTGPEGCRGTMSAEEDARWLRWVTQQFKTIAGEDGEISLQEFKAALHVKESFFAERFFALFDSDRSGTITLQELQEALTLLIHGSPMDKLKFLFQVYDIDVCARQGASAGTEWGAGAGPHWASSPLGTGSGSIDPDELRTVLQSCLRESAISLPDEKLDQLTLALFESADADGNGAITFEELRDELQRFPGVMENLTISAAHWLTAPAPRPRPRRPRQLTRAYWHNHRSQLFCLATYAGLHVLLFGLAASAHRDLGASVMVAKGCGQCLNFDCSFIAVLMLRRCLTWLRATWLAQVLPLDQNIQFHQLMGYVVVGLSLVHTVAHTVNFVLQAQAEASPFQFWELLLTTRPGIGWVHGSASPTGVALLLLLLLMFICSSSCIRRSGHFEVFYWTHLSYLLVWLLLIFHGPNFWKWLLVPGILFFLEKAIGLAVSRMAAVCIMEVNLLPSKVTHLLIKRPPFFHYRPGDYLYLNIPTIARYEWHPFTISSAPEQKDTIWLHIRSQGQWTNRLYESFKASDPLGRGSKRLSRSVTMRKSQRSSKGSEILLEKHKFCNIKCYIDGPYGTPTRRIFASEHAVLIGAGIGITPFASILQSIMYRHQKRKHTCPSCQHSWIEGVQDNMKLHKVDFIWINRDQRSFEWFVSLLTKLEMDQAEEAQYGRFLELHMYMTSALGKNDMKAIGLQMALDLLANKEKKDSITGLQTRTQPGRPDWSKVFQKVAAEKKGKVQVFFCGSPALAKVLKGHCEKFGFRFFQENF
# Chain of NADPH oxidase 2 (Homo sapiens) (P04839 whole entry, looked up): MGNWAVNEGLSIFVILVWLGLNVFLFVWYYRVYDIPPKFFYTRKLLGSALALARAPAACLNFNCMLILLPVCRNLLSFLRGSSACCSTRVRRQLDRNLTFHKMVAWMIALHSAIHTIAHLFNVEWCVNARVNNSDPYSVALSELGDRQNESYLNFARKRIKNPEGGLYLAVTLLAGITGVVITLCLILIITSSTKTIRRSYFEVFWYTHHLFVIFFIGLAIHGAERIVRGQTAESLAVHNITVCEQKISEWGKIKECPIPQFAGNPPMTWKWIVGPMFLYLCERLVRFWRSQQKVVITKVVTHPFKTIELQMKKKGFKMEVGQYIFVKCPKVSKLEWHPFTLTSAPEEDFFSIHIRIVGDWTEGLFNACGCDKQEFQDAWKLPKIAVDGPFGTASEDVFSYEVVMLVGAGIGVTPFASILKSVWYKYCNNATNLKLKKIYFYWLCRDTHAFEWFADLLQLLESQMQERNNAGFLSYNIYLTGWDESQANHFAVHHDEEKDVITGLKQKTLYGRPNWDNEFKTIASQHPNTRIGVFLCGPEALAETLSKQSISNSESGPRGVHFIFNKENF
# Chain of NADPH oxidase 4 (Homo sapiens) (Q9NPH5 whole entry, looked up): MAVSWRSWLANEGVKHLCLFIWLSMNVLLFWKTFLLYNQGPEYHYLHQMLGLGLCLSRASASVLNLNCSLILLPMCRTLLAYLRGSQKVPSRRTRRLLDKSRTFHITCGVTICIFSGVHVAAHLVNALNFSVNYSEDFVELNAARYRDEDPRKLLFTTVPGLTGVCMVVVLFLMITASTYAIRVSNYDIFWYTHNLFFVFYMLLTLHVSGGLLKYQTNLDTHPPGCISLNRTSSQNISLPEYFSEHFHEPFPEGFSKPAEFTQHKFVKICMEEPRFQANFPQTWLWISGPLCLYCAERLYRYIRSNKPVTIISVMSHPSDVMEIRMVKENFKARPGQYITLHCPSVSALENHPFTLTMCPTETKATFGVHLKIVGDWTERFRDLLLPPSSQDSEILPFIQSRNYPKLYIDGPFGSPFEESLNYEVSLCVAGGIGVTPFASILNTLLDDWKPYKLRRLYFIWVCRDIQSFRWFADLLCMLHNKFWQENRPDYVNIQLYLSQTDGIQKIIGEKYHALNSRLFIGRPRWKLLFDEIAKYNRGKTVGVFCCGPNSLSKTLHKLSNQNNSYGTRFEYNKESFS
# Chain of Streptavidin (Streptomyces avidinii) (P22629 whole entry, looked up): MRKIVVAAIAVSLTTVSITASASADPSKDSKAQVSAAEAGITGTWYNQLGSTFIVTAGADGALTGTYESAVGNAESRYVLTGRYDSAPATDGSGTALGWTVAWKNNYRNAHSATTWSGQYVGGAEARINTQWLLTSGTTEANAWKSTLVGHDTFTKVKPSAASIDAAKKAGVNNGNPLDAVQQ
# Chain of Torsin-1A (Homo sapiens) (O14656 whole entry, looked up): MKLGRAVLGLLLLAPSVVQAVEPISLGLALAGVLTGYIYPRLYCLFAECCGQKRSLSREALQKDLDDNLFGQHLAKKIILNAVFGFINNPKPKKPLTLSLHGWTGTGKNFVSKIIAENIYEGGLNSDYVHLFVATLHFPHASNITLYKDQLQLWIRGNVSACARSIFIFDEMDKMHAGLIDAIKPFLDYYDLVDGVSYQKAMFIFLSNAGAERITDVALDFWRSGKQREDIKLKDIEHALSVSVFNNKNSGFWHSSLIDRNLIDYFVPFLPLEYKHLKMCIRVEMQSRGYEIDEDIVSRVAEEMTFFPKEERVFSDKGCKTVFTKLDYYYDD
smiles,measurement,setting,value
[N-]=[N+]=NCc1ccccc1C[C@]1(C(N)=O)N=C(c2ccc(OCCCO)cc2)O[C@H]1c1ccccc1CN=[N+]=[N-],composite z-score,[1],0.447
same,z-score,[2],-5.2 (inactive)
same,z-score,[3],1.08 (inactive)
same,z-score,[4],-0.375 (inactive)
same,composite z-score,[5],1.68
same,composite z-score,[6],0.17
same,composite z-score,Torsin-1A (Homo sapiens) [7],0.105
same,composite z-score,Torsin-1A (Homo sapiens) [8],0.369
same,composite z-score,[9],-0.742
same,z-score,[10],0.0277 (inactive)
same,composite z-score,[11],0.71
same,z-score,[12],29.3 (active)
same,z-score,[13],19.8 (active)
same,z-score,[14],1.82 (inactive)
same,z-score,[15],2.86 (inactive)
same,z-score,[16],2.41
same,z-score,[17],-1.06 (inactive)
same,z-score,[18],0.885 (inactive)
same,z-score,[19],-0.692
C[N+](C)(C)CCCC[C@@H]1NC(=O)[C@H]2C[C@@H](C(=O)NCc3ccc(F)cc3)[C@@H](c3cccc(OCCO)c3)N2C1=O,composite z-score,[1],0.141
same,z-score,[2],-0.533 (inactive)
same,z-score,[3],1.23 (inactive)
same,z-score,[4],-0.396 (inactive)
same,composite z-score,[5],-0.326
same,composite z-score,[6],-0.0963
same,composite z-score,Torsin-1A (Homo sapiens) [7],0.55
same,composite z-score,Torsin-1A (Homo sapiens) [8],1.07
same,composite z-score,[9],1.4
same,z-score,[10],0.923 (inactive)
same,composite z-score,[11],-0.0536
same,z-score,[12],2.46 (inactive)
same,z-score,[13],-1.3 (inactive)
same,z-score,[14],-5.77 (inactive)
same,z-score,[15],-2.37 (inactive)
same,z-score,[16],0.123
same,z-score,[17],0.999 (inactive)
same,z-score,[18],0.834 (inactive)
same,z-score,[19],1.53
CO[C@H]1O[C@H](CO)[C@@H](OC(=O)CCc2ccccc2)[C@@H]2OC(=O)[C@H](Cc3cccc(Br)c3)C/C=C/C[C@@H](Cc3cccc(Br)c3)C(=O)O[C@@H]12,composite z-score,[1],-0.0182
same,z-score,[2],-3.47 (inactive)
same,z-score,[3],-0.198 (inactive)
same,z-score,[4],-0.896 (inactive)
same,composite z-score,[5],-0.115
same,composite z-score,[6],-0.147
same,composite z-score,Torsin-1A (Homo sapiens) [7],1.07
same,composite z-score,Torsin-1A (Homo sapiens) [8],0.358
same,composite z-score,[9],-0.149
same,z-score,[10],3.1 (inactive)
same,composite z-score,[11],-0.139
same,z-score,[12],1.18 (inactive)
same,z-score,[13],-0.807 (inactive)
same,z-score,[14],-0.856 (inactive)
same,z-score,[15],-1.19 (inactive)
same,z-score,[16],2.26
same,z-score,[17],2.16 (inactive)
same,z-score,[18],1.57 (inactive)
same,z-score,[19],1.28
CC(C)CNC(=O)[C@@]1(C)c2ccccc2C(=O)N(Cc2ccc(OC(F)(F)F)cc2)[C@H]1c1ccc(CO)cc1,composite z-score,[1],0.12
same,z-score,[2],-1.65 (inactive)
same,z-score,[3],0.0279 (inactive)
same,z-score,[4],-0.569 (inactive)
same,composite z-score,[5],-1.12
same,composite z-score,[6],-0.128
same,composite z-score,Torsin-1A (Homo sapiens) [7],-0.0233
same,composite z-score,Torsin-1A (Homo sapiens) [8],0.316
same,composite z-score,[9],-0.406
same,z-score,[10],1.28 (inactive)
same,composite z-score,[11],0.152
same,z-score,[12],2.97 (inactive)
same,z-score,[13],0.251 (inactive)
same,z-score,[14],1.09 (inactive)
same,z-score,[15],-0.0139 (inactive)
same,z-score,[16],0.181
same,z-score,[17],-0.201 (inactive)
same,z-score,[18],0.775 (inactive)
same,z-score,[19],1.01
CO[C@H]1COC(=O)[C@H](CCSC)NC(=O)CC=C[C@@H](C)COC(=O)[C@@H](OCc2ccccc2)C=C[C@@H]1C,composite z-score,[1],0.156
same,z-score,[2],0.111 (inactive)
same,z-score,[3],-0.0223 (inactive)
same,z-score,[4],-0.48 (inactive)
same,composite z-score,[5],-0.154
same,composite z-score,[6],-0.0762
same,composite z-score,Torsin-1A (Homo sapiens) [7],2.88
same,composite z-score,Torsin-1A (Homo sapiens) [8],2.85
same,composite z-score,[9],1.93
same,z-score,[10],-0.332 (inactive)
same,composite z-score,[11],-0.109
same,z-score,[12],-0.349 (inactive)
same,z-score,[13],0.238 (inactive)
same,z-score,[14],0.04 (inactive)
same,z-score,[15],-0.236 (inactive)
same,z-score,[16],0.182
same,z-score,[17],1.65 (inactive)
same,z-score,[18],-1.43 (inactive)
same,z-score,[19],0.00807
CO[C@H]1COC(=O)[C@@H](C)NC(=O)CC=C[C@@H](C)[C@H](OC)COC(=O)CC=C[C@@H]1C,composite z-score,[1],0.0227
same,z-score,[2],-2.38 (inactive)
same,z-score,[3],-0.747 (inactive)
same,z-score,[4],-1.2 (inactive)
same,composite z-score,[5],0.0569
same,composite z-score,[6],-0.39
same,composite z-score,Torsin-1A (Homo sapiens) [7],1.45
same,composite z-score,Torsin-1A (Homo sapiens) [8],1.69
same,composite z-score,[9],2.21
same,z-score,[10],0.394 (inactive)
same,composite z-score,[11],0.0455
same,z-score,[12],1.08 (inactive)
same,z-score,[13],-0.211 (inactive)
same,z-score,[14],0.237 (inactive)
same,z-score,[15],-1.58 (inactive)
same,z-score,[16],0.722
same,z-score,[17],0.714 (inactive)
same,z-score,[18],0.981 (inactive)
same,z-score,[19],0.539
C=CCC(OC(C)=O)[C@@H]1[C@@H](N(Cc2ccc(-c3ccccc3)cc2)C(=O)c2ccc(C)cc2)c2cc(OCCCO)ccc2N1C(=O)c1ccc(-c2ccccc2)cc1 (stereo partly specified),composite z-score,[1],0.504
same,z-score,[2],-1.62 (inactive)
same,z-score,[3],1.73 (inactive)
same,z-score,[4],-0.782 (inactive)
same,composite z-score,[5],0.0598
same,composite z-score,[6],0.0884
same,composite z-score,Torsin-1A (Homo sapiens) [7],-0.0824
same,composite z-score,Torsin-1A (Homo sapiens) [8],0.119
same,composite z-score,[9],0.0223
same,z-score,[10],2.2 (inactive)
same,composite z-score,[11],-0.0583
same,z-score,[12],0.267 (inactive)
same,z-score,[13],-0.576 (inactive)
same,z-score,[14],-1.07 (inactive)
same,z-score,[15],-0.888 (inactive)
same,z-score,[16],1.05
same,z-score,[17],-0.366 (inactive)
same,z-score,[18],0.639 (inactive)
same,z-score,[19],1.05
COc1cccc([C@H]2N[C@H](C(=O)O)CC[C@@H]2C)c1,composite z-score,[1],0.04
same,z-score,[2],-3.79 (inactive)
same,z-score,[3],-0.167 (inactive)
same,z-score,[4],-1.61 (inactive)
same,composite z-score,[5],0.158
same,composite z-score,[6],-0.111
same,composite z-score,Torsin-1A (Homo sapiens) [7],0.386
same,composite z-score,Torsin-1A (Homo sapiens) [8],0.403
same,composite z-score,[9],-0.0276
same,z-score,[10],0.669 (inactive)
same,composite z-score,[11],-0.23
same,z-score,[12],1.09 (inactive)
same,z-score,[13],0.0208 (inactive)
same,z-score,[14],0.269 (inactive)
same,z-score,[15],-1.06 (inactive)
same,z-score,[16],3.05
same,z-score,[17],0.0263 (inactive)
same,z-score,[18],-0.557 (inactive)
same,z-score,[19],0.125
CC(C)[Si]1(C(C)C)O[C@@H](c2ccccc2)c2cc(C3CC3)nc(-c3ccc(Oc4ccccc4)cc3)c21,composite z-score,[1],-0.217
same,z-score,[2],-0.313 (inactive)
same,z-score,[3],0.0176 (inactive)
same,z-score,[4],-0.59 (inactive)
same,composite z-score,[5],-0.646
same,composite z-score,[6],-0.0082
same,composite z-score,Torsin-1A (Homo sapiens) [7],-0.617
same,composite z-score,Torsin-1A (Homo sapiens) [8],-0.0373
same,composite z-score,[9],-0.239
same,z-score,[10],2.17 (inactive)
same,composite z-score,[11],-0.0011
same,z-score,[12],0.835 (inactive)
same,z-score,[13],-0.0994 (inactive)
same,z-score,[14],1.08 (inactive)
same,z-score,[15],-0.812 (inactive)
same,z-score,[16],-0.164
same,z-score,[17],1.06 (inactive)
same,z-score,[18],0.86 (inactive)
same,z-score,[19],0.456
